LGR2 antag = inhibitors of bursicon-induced LGR2 CRE-luciferase signal, primary screen, cell-based, HEK293, CRE-luciferase reporter, bursicon stimulation | Drosophila bursicon receptor LGR2 (rickets) | bursicon-stimulated, 4 h | inhibition, % at 9.99 µM | 380,000 compounds, 0.35% hits;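 active = drop in luminescence signal, shown as inhibition above about 50% in the replicate tests, limit read from the data, passing the limit was not always enough; inconclusive = probably only some replicates passing the limit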;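 note: agonist challenge used bursicon conditioned medium at about half maximal strength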
TWEAK Fn14 block = inhibitors of TWEAK-Fn14 signaling, primary screen, luciferase reporter cells, uHTS; TWEAK-stimulated Fn14 reporter cells, luciferase luminescence, 8 h; inhibition, % at 10 µM; 360,000 compounds, 2% hits; AID 1159606, 2016; in the data active = inhibition above about 50%
HSF1 inhib = HSF1 inhibitors in luciferase reporter cells, primary screen, cell-based, NIH3T3, luminescence | 300,000 compounds, 0.77% hits | NIH3T3-HGL HSE-luciferase, MG132-induced, luminescence 8 h; active compounds read low | activity change, negative = inhibition, % at 7.5 µM (by protocol);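 active = more than half of replicate wells show activity change below -50%, luminescence cut by over half; inconclusive = some wells, but at most half, below -50%; inactive = no replicate well below -50%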;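 note: luciferase reports HSF-1 transcriptional activity via heat shock element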
HSF1 activator = HSF-1 activators, primary screen, NIH3T3-HGL cells, MG132 stress, luminescence, single point; NIH3T3-HGL HSF-1 luciferase reporter, 8 h; 100% = twice DMSO control signal; activation, % at 9 µM; 300,000 compounds, 1.7% hits;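 active = mean replicate activation of at least 50% with a set share of replicates each reaching 50%; inconclusive = only one of those two conditions met; inactive = mean below 50% and too few replicates reaching it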
TROY NFkB inh = inhibitors of TROY-driven NF-kB signaling, primary screen, Q293 LMP1-TROYcd cells, NF-kB luciferase, uHTS. AID 1347056, 2019. 360,000 compounds, 0.98% hits. Q293 LMP1-TROYcd NF-kB luciferase reporter, 4 h. inhibition, % at 10 µM;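 active = compounds whose plate-normalised and pattern-corrected inhibition of the luciferase reporter signal at the single screening dose is 50% or more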
EBV LMP1 NFkB = EBV LMP1-driven NF-kappaB luciferase reporter inhibitors, primary screen, cell-based, luminescence, single point; inhibition, % at 12.5 µM; AID 504558, 2011; 350,000 compounds, 0.69% hits; LMP1-induced NF-kappaB luciferase reporter cells; in the data active = inhibition above about 41%; inconclusive = no clear call, values can overlap the other calls
Hits are given with their value. Compounds with a hit are over-represented: about 3.6% of the library has one in this group of screens.

What do the screens show for `COc1cc(/C=C2/CC/C(=C/c3ccc(O)c(OC)c3)C2=O)ccc1O`?
LGR2 antag: inactive; TWEAK Fn14 block: inactive; HSF1 inhib: inactive; HSF1 activator: inactive; TROY NFkB inh: inactive; EBV LMP1 NFkB: inactive

Results for O=C(C[C@H]1CC[C@@H]2[C@H](COC[C@@H](O)CN2C(=O)c2ccccn2)O1)N1CCN(c2ccccc2)CC1 ?
LGR2 antag: inactive

How did C[C@@H]1CCCCO[C@@H](CN(C)Cc2ccc(C(=O)Nc3ccccc3N)cc2)[C@@H](C)CN([C@H](C)CO)C(=O)c2cc(NC(=O)Nc3ccc4c(c3)OCO4)ccc2O1 do in these assays?
LGR2 antag: inactive

Results for O=c1cc(-c2ccccc2Cl)oc2cc(O)cc(O)c12 ?
LGR2 antag: inactive; TWEAK Fn14 block: inactive; HSF1 inhib: inactive; HSF1 activator: inactive; TROY NFkB inh: inactive; EBV LMP1 NFkB: inactive

Results for Clc1ccc2nc(CSc3nnc4ccccn34)cn2c1 ?
LGR2 antag: inactive; TWEAK Fn14 block: inactive; HSF1 inhib: inactive; HSF1 activator: 68; TROY NFkB inh: inactive; EBV LMP1 NFkB: inactive

How did COC(=O)c1sccc1NC(=O)c1cccc(OC)c1 do in these assays?
LGR2 antag: inactive; TWEAK Fn14 block: inactive; HSF1 inhib: inactive; HSF1 activator: inactive; TROY NFkB inh: inactive; EBV LMP1 NFkB: inactive

What do the screens show for `Cc1nc(NC(=S)NC(=O)c2ccccc2)sc1C`?
LGR2 antag: inactive; TWEAK Fn14 block: inactive; HSF1 inhib: inactive; HSF1 activator: inactive; TROY NFkB inh: inactive; EBV LMP1 NFkB: inactive

How did CCOc1ccc(N(C(=O)c2ccccc2Cl)C2=NC(C)(C)CS2)cc1 do in these assays?
LGR2 antag: inactive; TWEAK Fn14 block: inactive; HSF1 inhib: inactive; HSF1 activator: 51.2; TROY NFkB inh: inactive; EBV LMP1 NFkB: inactive

How did CC(=O)c1c(C)[nH]c(C(=O)Nc2ccc(C)c(S(=O)(=O)N(C)C)c2)c1C do in these assays?
LGR2 antag: inactive; TWEAK Fn14 block: inactive; HSF1 inhib: inactive; HSF1 activator: inactive; TROY NFkB inh: inactive; EBV LMP1 NFkB: inactive

How did COc1ccc(Cl)cc1-c1cc(C(=O)Nc2ccc(C)c(NS(C)(=O)=O)c2)[nH]n1 do in these assays?
LGR2 antag: inactive; TWEAK Fn14 block: 72; TROY NFkB inh: 53

Results for CCOc1ccc2nc(NC(=O)CSc3nc4c(c(=O)n(C)c(=O)n4C)n3C(C)C)sc2c1 ?
LGR2 antag: inactive; TWEAK Fn14 block: 53; HSF1 inhib: inactive; HSF1 activator: inactive; TROY NFkB inh: 50; EBV LMP1 NFkB: inactive

Results for NC(=O)C1(N2CCCCC2)CCN(C(=O)c2ccc(-n3cnnn3)cc2)CC1 ?
TWEAK Fn14 block: inactive; HSF1 inhib: inactive; HSF1 activator: inactive; TROY NFkB inh: inactive; EBV LMP1 NFkB: 64.2

What do the screens show for `CCn1cc(C(=O)NC(=S)Nc2sc3c(c2C(=O)OC)CCCCCC3)cn1`?
LGR2 antag: inactive; TWEAK Fn14 block: inactive; HSF1 inhib: inactive; HSF1 activator: inactive; TROY NFkB inh: 70.8; EBV LMP1 NFkB: inactive

How did COc1ccc(CCn2c(-c3ccco3)nc3ccccc3c2=O)cc1OC do in these assays?
TWEAK Fn14 block: inactive; HSF1 inhib: inactive; HSF1 activator: inactive; TROY NFkB inh: inactive; EBV LMP1 NFkB: inactive

Results for C[C@@H]1CN([C@H](C)CO)C(=O)c2cccc(NC(=O)c3nc4ccccc4s3)c2O[C@H]1CN(C)CC1CC1 ?
LGR2 antag: inactive

Results for O=C(CC1Sc2ccccc2NC1=O)c1ccc(Br)cc1 (stereo unspecified) ?
LGR2 antag: inactive; TWEAK Fn14 block: inactive; HSF1 inhib: inactive; HSF1 activator: 70; TROY NFkB inh: inactive; EBV LMP1 NFkB: inactive

How did Cc1cc(-c2nn3c(C)nnc3s2)ccc1NC(=O)C(C)(C)C do in these assays?
TWEAK Fn14 block: 52; HSF1 inhib: inactive; HSF1 activator: inactive; TROY NFkB inh: inactive; EBV LMP1 NFkB: inactive

What do the screens show for `C[C@@H]1CN([C@H](C)CO)C(=O)c2cc(-c3cccc(F)c3)cnc2O[C@H]1CN(C)S(=O)(=O)c1cccc(F)c1`?
LGR2 antag: inactive

Results for CN(C)C(=O)C[C@H]1CC[C@@H]2[C@H](COC[C@H](O)CN2CC2CCCCC2)O1 ?
LGR2 antag: inactive

What do the screens show for `CC=Cc1ccc2n(c1=O)C[C@H]1[C@H](CO)[C@@H](C(=O)NCCc3cn(C)cn3)[C@@H]2N1C(=O)C1CC1` (mixture of isomers)?
LGR2 antag: inactive

How did O=C(C1CCC1)N1CC2(C1)[C@@H](c1ccccc1)[C@@H](CO)N2Cc1ccccc1F do in these assays?
LGR2 antag: inactive

Results for COc1cccc(NC(=O)c2ccc3c(c2)N(C)CCS3)c1 ?
LGR2 antag: inactive; TWEAK Fn14 block: inactive; HSF1 inhib: inactive; HSF1 activator: 92; TROY NFkB inh: inactive; EBV LMP1 NFkB: inactive

Results for O=C(CCc1nc(-c2ccc(Cl)cc2)no1)NCc1ccccc1CN1CCOCC1 ?
LGR2 antag: inactive; TWEAK Fn14 block: inactive; TROY NFkB inh: 84; EBV LMP1 NFkB: inactive

What do the screens show for `Cc1ccc(NC(=O)CCCCCN2C(=O)c3ccccc3C2=O)nc1`?
LGR2 antag: inactive; TWEAK Fn14 block: inactive; HSF1 inhib: inactive; HSF1 activator: 54; TROY NFkB inh: inactive; EBV LMP1 NFkB: inactive

Results for Cc1cccc(C2c3[nH]c4ccccc4c3CCN2Cc2cnn(-c3ccc(F)cc3)c2)n1 (stereo unspecified) ?
LGR2 antag: inactive; TWEAK Fn14 block: inactive; HSF1 inhib: inactive; HSF1 activator: 56; TROY NFkB inh: inactive; EBV LMP1 NFkB: inactive

How did COc1ccc(CN(C)C[C@H]2Oc3c(NC(=O)C4CCOCC4)cccc3C(=O)N([C@H](C)CO)C[C@@H]2C)cc1 do in these assays?
LGR2 antag: inactive

How did COc1ccc(CC(=O)NC(C)c2nnc(SCc3nc4ccccc4c(=O)[nH]3)n2C)cc1 (stereo unspecified) do in these assays?
TWEAK Fn14 block: 75; HSF1 inhib: inactive; HSF1 activator: inactive; EBV LMP1 NFkB: inactive

Results for Cc1nn(-c2ccccc2)c(Cl)c1CN(C(=O)CCl)c1cccc2ccccc12 ?
LGR2 antag: inactive; TWEAK Fn14 block: 77; HSF1 inhib: inactive; HSF1 activator: inactive; TROY NFkB inh: inactive; EBV LMP1 NFkB: inactive

Results for CCC(=O)Nc1ccc2c(c1)OC[C@H](C)N(Cc1cccnc1)C[C@H](C)[C@H](OC)CN(C)C2=O ?
LGR2 antag: inactive

Results for Cc1cccc(NC(=O)c2cc3ccccc3c(=O)o2)n1 ?
LGR2 antag: inactive; TWEAK Fn14 block: 51; HSF1 inhib: inactive; HSF1 activator: inactive; TROY NFkB inh: inactive; EBV LMP1 NFkB: inactive

High-throughput results deposited in PubChem BioAssay by several laboratories.
